Experimental data as given in PubChem BioAssay (NCI).
Compounds without any hit were thinned out: in the full panel of roughly 83,000, 20% have a hit.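 The endpoint reported here, percent growth, reads 100 for growth as untreated, 0 for no net growth and -100 for all cells dead.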 Values without a mark were called inactive. The source made the active and inactive calls. The calls were made as follows: active = growth percent below 10; inactive = the rest.

Assays:
Test in all cases: NCI-60 one-dose screen, 48 h (100 = growth as untreated, 0 = no growth, -100 = all killed)
[1] = test system: HCT-15 colon; details: 10 µM unless noted
[2] = test system: HT29 colon; details: 10 µM unless noted
[3] = test system: SNB-75 CNS; details: 10 µM unless noted
[4] = test system: SNB-19 CNS; details: 10 µM unless noted
[5] = test system: U251 CNS; details: 10 µM unless noted
[6] = test system: PC-3 prostate; details: 10 µM unless noted
[7] = test system: SK-MEL-5 melanoma; details: 10 µM unless noted
[8] = test system: UACC-62 melanoma; details: 10 µM unless noted
[9] = test system: LOX IMVI melanoma; details: 10 µM
[10] = test system: SK-MEL-28 melanoma; details: 10 µM unless noted
[11] = test system: SK-MEL-2 melanoma; details: 10 µM unless noted
[12] = test system: SN12C renal; details: 10 µM unless noted
[13] = test system: UO-31 renal; details: 10 µM unless noted
[14] = test system: TK-10 renal; details: 10 µM unless noted
[15] = test system: ACHN renal; details: 10 µM unless noted
[16] = test system: CAKI-1 renal; details: 10 µM unless noted
[17] = test system: CCRF-CEM leukemia; details: 10 µM unless noted
[18] = test system: MOLT-4 leukemia; details: 10 µM unless noted
[19] = test system: A498 renal; details: 10 µM unless noted
[20] = test system: EKVX NSCLC; details: 10 µM unless noted

Row | Structure (SMILES) | growth [1] | growth [2] | growth [3] | growth [4] | growth [5] | growth [6] | growth [7] | growth [8] | growth [9] | growth [10] | growth [11] | growth [12] | growth [13] | growth [14] | growth [15] | growth [16] | growth [17] | growth [18] | growth [19] | growth [20]
1 | CCCCCCCCCCCCCCCC[N+]1(C)CCCC1c1cccnc1 (centres undefined) | 77.9% | 15.1% | 37.1% | 29.1% | 16.7% | 8.08% (active) | 43.9% | 50.6% | 49.2% | 97% | 98.1% | 44.5% | 91.3% | 49.7% | 85.6% | 92.9% | 38.7% | 33% | – | –
2 | COC(=O)[C@]1(C)CCC[C@]2(C)c3ccc(C(C)C)cc3C(=O)[C@@H](Br)[C@@H]12 | 69.6% | 76.2% | 80.4% | 98.3% | 91.1% | 86.8% | 90.4% | 90.6% | 79.7% | 100% | 103% | 96.1% | 69.5% | 102% | – | 89% | 70.9% | 60.1% | 109% | –
3 | CCOc1ccc2c(c1)/C(=C\C=C\C1CC(C)C3CC(OCC)CCC3N1CC)CC(C)N2CC (centres undefined) | 17.8% | -33.4% (active) | -0.249% (active) | 22.2% | 6.59% (active) | 3.32% (active) | -86.3% (active) | 32.5% | 16.3% | 22.8% | -54.6% (active) | 6.7% (active) | 0.241% (active) | – | 12% | 17.9% | -40.3% (active) | -42.5% (active) | 15% | –
4 | Oc1ccccc1N=Cc1ccccc1 | 58.5% | 102% | 132% | 93.7% | 89.9% | 36.5% | 65.2% | 98.8% | 54.7% | 119% | 82.4% | 81.7% | 67.4% | 122% | 85.1% | 97.7% | – | 81.2% | 97.7% | –
5 | O=[N+]([O-])c1ccc(N2CCN(Cc3ccccc3)CC2)c2c1no[n+]2[O-] | -52.8% (active) | -70.4% (active) | 68.4% | 37.3% | -47.8% (active) | -31.4% (active) | 38.1% | 4.15% (active) | -36.3% (active) | 77% | 64.8% | 19.1% | -78.1% (active) | -15.7% (active) | – | 15.3% | – | -29.8% (active) | 47.6% | –
6 | Cn1ccc(=Nc2ccc(NC(=O)c3ccc(N=c4ccn(C)c5ccc([N+](=O)[O-])cc45)cc3)cc2)cc1 | 98.2% | 73% | -9.29% (active) | -5.19% (active) | -17.5% (active) | 44% | 89.8% | 70.1% | 56.2% | 87.3% | 91.1% | 45.3% | 82.6% | 122% | 99.2% | 113% | 89.2% | 126% | 97.6% | –
7 | O=C1/C(=C/c2ccccn2)CCc2ccccc21 | 95.3% | 97.6% | 97.7% | 97% | 100% | 94.6% | 97.2% | 97.5% | 86.5% | 111% | 105% | 102% | 101% | 95.4% | – | 84.8% | 51.6% | 49% | 77.7% | –
8 | CC(C)(C)c1ccc(CCO)cc1 | 109% | 110% | 96.7% | 95.7% | 103% | 99.8% | 95.6% | 89.5% | 99.5% | 121% | 92.3% | – | 78.8% | 93.7% | 107% | – | 87.2% | 99.1% | 118% | 89.6%
9 | N=C1C=C(N)C(=O)c2ccccc21 | -74.6% (active) | -38.8% (active) | -99.1% (active) | -98.7% (active) | -72.1% (active) | -7.01% (active) | -96% (active) | -95.8% (active) | -100% (active) | -96.5% (active) | -53.6% (active) | -66.9% (active) | -86.3% (active) | -67.5% (active) | -81.6% (active) | -47.7% (active) | 3.15% (active) | -25% (active) | – | –
10 | CC(O)C(O)C(O)C(O)C(O)C(=O)NNc1ccccc1 (centres undefined) | 78.6% | 104% | 82.6% | 97.1% | 97.6% | 86.3% | 107% | 30.5% | 48.1% | 103% | 106% | – | 70.6% | 110% | 67% | 77.1% | – | 101% | 69.7% | –
11 | COC(=O)c1nc(=S)[nH]c(C(=O)OC)c1C(=O)c1ccc(Cl)c(Cl)c1 | 105% | 112% | 92.7% | 105% | 103% | 106% | 101% | 102% | 99.2% | 124% | 107% | 102% | 87% | 106% | 114% | 94.6% | – | 130% | 130% | –
12 | Cc1nc([N+](=O)[O-])c(Sc2nncc(-c3ccccc3)n2)n1C | 68% | 84.5% | 76.6% | 116% | 79.4% | 98.1% | 96% | 82.2% | 82.2% | 89.1% | 95.4% | 86.8% | 60.3% | 74.4% | 62.6% | -3.06% (active) | 45.1% | 65.7% | 107% | –
13 | O=C/C=C/c1ccc([N+](=O)[O-])cc1 | 105% | 97.6% | 98.9% | 95.3% | 95.5% | 98.7% | 102% | 98.2% | 83.8% | 113% | 103% | 102% | 84.2% | 99.9% | – | 100% | 87.6% | 82.1% | 78.6% | –
14 | COc1ccc(C(OCC2OC(n3ccc(NC(=O)c4ccccc4)nc3=O)C(O)C2O)(c2ccccc2)c2ccccc2)cc1 (centres undefined) | 20.6% | 8.51% (active) | 34.1% | 54.7% | 33.1% | 22.9% | 24.2% | 43.9% | 46.6% | 55.9% | – | -38.2% (active) | 22.7% | 81.5% | 47.3% | 55% | 47.1% | 3.18% (active) | 52.8% | 38.4%
15 | CC(C)c1ccc(C(=O)OC2CCCC2)cc1 | 95.3% | 113% | 90.4% | 102% | 109% | 89.9% | 98.7% | 97.7% | 95% | 108% | 105% | 97.5% | 99.6% | – | 99.5% | 98.8% | 89.8% | 110% | 117% | –
16 | c1ccc(C2NCCNC2c2ccccc2)cc1 (centres undefined) | 102% | 101% | 87.5% | 102% | 107% | 98.6% | 104% | 102% | 99.1% | 111% | 98.7% | 102% | 80.9% | 110% | 108% | 97.6% | 104% | 99.7% | 80.6% | –
17 | CN(Cc1ccccc1)c1ccc(SC#N)cc1 | 71.8% | 52.3% | 81.3% | 93.3% | 73.4% | 27.4% | 98.2% | 97% | 45% | 101% | 98.4% | 103% | 37.7% | 95.8% | 78.8% | 98.9% | 10.8% | 55.4% | 93% | –
